This passage reports inhibition results from PubChem BioAssay AID868 (SRMLSC, 2007).

Among all 190,000 compounds or so, about 3,500 (1.8%) were called active. Shown is part of a subset that was picked to be rich in actives. Values without a mark were called inactive.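 How the source made its calls: active means inhibition above a set limit, 3 SD over mean compound inhibition (cut at about 8.4% in these data); inactive means the rest.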

The test can be described thus: RAM signaling blockers in budding yeast – dse1pr::URA3 reporter, 5-FOA selection, primary screen (AID 868).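 Further: 0% = DMSO-only wells with no growth and 100% = 10 µM 1-NA-PP1 full growth; inhibition rescues growth on 5-FOA so higher OD means more RAM inhibition.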 The settings on record: S. cerevisiae dse1pr::URA3 reporter, 5-FOA growth OD615, 2 d; at 50 µM; active compounds read high; analog-sensitive cbk1-as2 kinase mutant strain.
Broadly, the inhibition is the drop in the measured response relative to a control, in per cent. `CSc1nc2ccc(NC(=O)c3c(F)cccc3F)cc2s1`: the inhibition is 4.89%.

On to `COc1c(Br)cc2c(C)c(C(=O)N3CCOCC3)oc2c1Br`, for which the inhibition is 13.5% (active). Turning to `Cc1ccc(S(=O)(=O)NCCc2nnc3ccc(SCc4cccnc4)nn23)cc1`, the inhibition was 0.39%. To `CCOc1c(Cl)cc(/C=N/O)cc1OC` belongs 2.16%; to `CC(=O)c1ccc(N2CCN(C(=O)c3ccc4nc[nH]c4c3)CC2)cc1`, 2.3%; to `COc1ccc(-c2[nH]ncc2CN(C)Cc2cc(C)[nH]n2)c(F)c1`, 0.37%. `COc1ccc([N+](=O)[O-])cc1NC(=O)CCc1ccccc1`: the inhibition was 0.95%. In the case of `O=C(NCCOc1ccccc1Cl)C(=O)Nc1ccccc1`, the inhibition was 4.17%. Under `CCc1ccc(-n2c(=S)sc3c(=O)n(-c4ccccc4OC)c(=S)[nH]c32)cc1` stands 5.97%. Turning to `Fc1ccc(-n2c(Cc3ccccc3)nnc2SCc2nc(-c3ccc(Cl)cc3)no2)cc1`, the inhibition is 14.2% (active). To `CN(C)CCSc1nc(N)c2c3c(sc2n1)COC(C)(C)C3` belongs 0.35%; to `NS(=O)(=O)c1cccc(NC(=O)COC(=O)/C=C/c2ccco2)c1`, 0.38%; to `COc1ccc(-c2noc(CN(C)S(=O)(=O)c3ccc(C)cc3)n2)cc1`, 9.12% (active). To `CCC(=O)Nc1c(S(=O)(=O)c2ccccc2)c2nc3ccccc3nc2n1Cc1ccccc1` belongs 2.78%. To `CC(=O)Nc1ccc(Nc2nc3c(S(=O)(=O)c4ccc(C)c(C)c4)nnn3c3ccccc23)cc1` belongs 7.93%; to `CN(C)c1ccnc(Nc2ccc(F)cc2)c1C#N`, 0.51%. `O=S(=O)(c1ccc2c(c1)OCCO2)N1CCc2ccccc21`: the inhibition was 2.45%. For the compound `CCOC(=O)CSc1nc2c(c(=O)n(C)c(=O)n2C)n1Cc1ccccc1F`, the inhibition is 5.16%. Regarding `N#Cc1c(C(F)(F)F)cc(-c2ccccc2)nc1SCC(=O)N1CCOCC1`, the inhibition is 0.78%. As to `COc1ccc2oc(-c3cccc(NC(=O)CSc4ccc(Cl)cc4)c3)nc2c1`, the inhibition was 10.3% (active). With `COc1cc(-c2nc(-c3ccncc3)no2)cc(OC)c1OC`, the inhibition was 1.83%. Under `O=C(CN1CCN(c2nc(-c3ccccc3)cs2)CC1)NCc1ccc2c(c1)OCO2` stands 0.34%; under `CCCCOc1ccc(C(=O)NCc2ccco2)cc1`, 0.66%.

Regarding `O=C(O)CCC(=O)N(Cc1ccco1)c1nc(-c2ccccc2)cs1`, the inhibition is 3.13%. As for `NC(=O)C[n+]1cccc(C(N)=O)c1`, the inhibition was 1.51%. With `COc1ccc(C(=O)Oc2cc(/C=N/NS(=O)(=O)c3ccc(C)cc3)ccc2OC)cc1`, the inhibition is 5.34%. As to `Cc1cc(C)cc(NC(=O)CSCc2cnn(-c3ccccc3)c2-n2cccc2)c1`, the inhibition was 13.3% (active). To `CC(=O)Nc1ccc(SCC(=O)Nc2ccccc2Oc2ccccc2)cc1` belongs 1.01%. As for `CC12CN(NC(=O)c3ccc(Cl)cc3)C3(C#N)CC1CCC23C` (stereo unspecified), the inhibition is -0.13%. Turning to `COc1ccc(C2C=C(c3ccc(Br)cc3)Nc3nc(NS(C)(=O)=O)nn32)cc1` (stereo unspecified), the inhibition is 13.4% (active). As to `Cc1ccc(C(=O)NC(=S)Nc2ccccc2C)cc1`, the inhibition is -0.37%. Consider `COc1ccc(CCNc2nc(-c3cccc(NC(C)=O)c3)cs2)cc1OC`, for which the inhibition is -0.26%. As to `CCCCNC(=O)CSc1nc2ccc(NC(=O)CSc3nnc(N)s3)cc2s1`, the inhibition is 2.71%. As for `Cc1cc(C)nc(NS(=O)(=O)c2ccc(N/C=C\C(=O)c3cccs3)cc2)n1`, the inhibition is 3.54%. `COc1ccc(NC(=O)COC(=O)CNC(=O)C2CCCCC2)cc1`: the inhibition was 0.13%. Regarding `O=C(O)/C=C/c1cn(Cc2ccccc2)nc1-c1cccs1`, the inhibition was 4%. For the compound `Cc1cccc(-n2c(SCC(=O)Nc3cccc(S(=O)(=O)NC4=NCCCCC4)c3)nc3ccccc3c2=O)c1C`, the inhibition is 11.7% (active). For `COc1cccc(C(=O)Nc2ccc(N3CCCC3)cc2)c1`, the inhibition was 1.61%. As for `COc1ccc(NC(=O)COC(=O)c2ccc(NS(=O)(=O)/C=C/c3ccccc3)cc2)cc1`, the inhibition was 4.45%. Turning to `COCCNC(=O)/C(C#N)=C/c1nc(N(C)C)n(-c2ccc(F)cc2)c1Cl`, the inhibition was 0.24%. For the compound `CCN(C(=O)COC(=O)/C=C/c1nc2ccccc2s1)C1CCS(=O)(=O)C1` (stereo unspecified), the inhibition is 2.32%.

Turning to `CCOC(=O)c1c(NC(=O)CCC(=O)NCc2ccco2)sc2c1CCCC2`, the inhibition was 9.97% (active).

For the compound `O=C(Nc1nnc(SCc2ccc(Cl)cc2Cl)s1)C1COc2ccccc2O1` (stereo unspecified), the inhibition was 4.44%. Under `CC(C)=C1C2CCC1C1C(=O)N(NC(=O)c3ccco3)C(=O)C21` (stereo unspecified) stands -1.09%; under `Cc1ncoc1C(=O)N1CCCC(C(=O)c2ccc3c4c(cccc24)CC3)C1` (stereo unspecified), 1.14%. As to `COC(=O)c1ccc(C(=O)OC)c(NC(=S)N2CCN(c3cc(Cl)ccc3C)CC2)c1`, the inhibition is 3.51%. As to `Cc1ccc(C(=O)NCCNS(=O)(=O)c2ccccc2)cc1`, the inhibition is 0.27%.

Regarding `Cc1ccc(C(=O)c2c(NC(=O)c3ccccc3)sc(C)c2C)cc1`, the inhibition was 12.9% (active). For `COc1ccc(-n2cnnc2SCC(=O)Nc2cccc([N+](=O)[O-])c2)cc1`, the inhibition is 1.48%.

As for `CCOC(=O)c1cnc(-n2nc(C)cc2C)nc1-n1nc(C)cc1C`, the inhibition is 1.58%. Take `Cc1cc2[nH]ncc2cc1NC(=S)NC(=O)c1ccccc1`: the inhibition was 3.3%.

Consider `O=C1c2cccc(OCC(=O)N3N=C(c4cccs4)CC3c3ccc(F)cc3)c2CCN1Cc1ccccc1` (stereo unspecified), for which the inhibition is 9.86% (active).

In the case of `CC1CCCC(C)N1/N=C/c1ccccc1OC(F)F` (stereo unspecified), the inhibition is -0.37%. On to `COc1ccccc1N1CCN(C(=O)c2cc3c(-c4ccc(Cl)cc4)nn(C)c3s2)CC1`, for which the inhibition was 5.62%. To `Cc1ccc(CN2CCC(N3CCC(C(=O)NCC4CCCO4)CC3)CC2)o1` (stereo unspecified) belongs 1.95%. Under `NS(=O)(=O)c1ccc(NC(=S)NC(=O)c2cccc(Br)c2)cc1` stands 15.5% (active); under `COCCCNC(=S)NNC(=O)C(O)(c1ccccc1)c1ccccc1`, 1.35%. Consider `CC(C)(C)N(Cc1ccccc1)C(=O)COC(=O)CCc1c[nH]c2ccccc12`, for which the inhibition is 10.3% (active). Take `CCOc1ccccc1/C=N/NC(=O)CNC(=O)COc1ccccc1`: the inhibition is 1.01%. As to `CCOCC(=O)Nc1sc2c(c1C(=O)OCC)CCCC2`, the inhibition is 2.1%. With `C=CCn1c(-c2ccc(Cl)cc2)ccc(C#N)c1=O`, the inhibition is 10.6% (active).
